Screening results from PubChem BioAssay.
ATXN viability = Viability Counterscreen for Primary qHTS for Inhibitors of ATXN expression; AID 651635, 2014; S2 cells (HEK-293 line with an ATXN2-luciferase reporter) viability, CellTiter-Fluor protease fluorescence, 24 h; Potency, µM (doses to about 56.7 µM), usual class: cytotoxic; 400,000 tested, 0.49% active; note: nearly all actives have a fitted effect of over 40% in size
TGFb inhibitor = qHTS for Inhibitors of TGF-b; HepG2 CAGA-GFP TGF-b/SMAD3 reporter, GFP fluorescence, 18 h; TGF-beta stimulated, 500 pg/mL final; Potency, µM (highest dose often 46.1 µM), usual class: inhibitors; 410,000 tested, 1.2% active; note: nearly all actives have a fitted effect of over 65% in size
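First, reporter cells (HEPG2 CAGA-GFP) rested 2 h at 37 degrees C. Next, compounds were pinned in and TGF-beta added to 500 pg/mL final. After 18 h, GFP was imaged per cell and summed per well.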
HepG2 viability = qHTS for Inhibitors of TGF-b: Cytotox Counterscreen. HepG2 CAGA-GFP viability, ATP luminescence, 18 h. Potency, µM (doses to about 46.1 µM), hits mostly cytotoxic. 410,000 tested, 0.76% active. AID 588856, 2011
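CellTiter-Glo luminescence gave cytotoxicity after 18 hours at 37 degrees C. The cells were HepG2 CAGA-GFP in 1% FBS DMEM, stimulated with 500 pg/mL TGF-beta after compound addition. %Activity was normalised to no-cell wells (complete cell-killing) and DMSO (no toxicity), and curves were fitted and classified.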
ATXN2 expr inh = Primary qHTS for Inhibitors of ATXN expression; HEK-293 ATXN2-luciferase reporter, luminescence, 24 h; AID 1745845, 2022; 360,000 tested, 0.72% active; Potency, µM (titrated, usually from 57 µM), usual class: inhibitors; note: nearly all actives have a fitted effect of over 55% in size
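qHTS (up to 57 uM final) was run with 24 h compound exposure of reporter cells at 37 °C. Each well was multiplexed: SteadyGlo luminescence measured ATXN2-luciferase expression after a fluorogenic Gly-Phe-AFC viability readout (25 uM final).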
DRD3 agonist = qHTS of D3 Dopamine Receptor Agonist: qHTS | D(3) dopamine receptor (Homo sapiens), P35462 | AID 652048, 2013 | 410,000 tested, 0.58% active | D3R DiscoveRx beta-arrestin cells, luminescence, 90 min | max activation, %; in the data active = max activation above about 30%
Target sequence (P35462 whole entry, looked up): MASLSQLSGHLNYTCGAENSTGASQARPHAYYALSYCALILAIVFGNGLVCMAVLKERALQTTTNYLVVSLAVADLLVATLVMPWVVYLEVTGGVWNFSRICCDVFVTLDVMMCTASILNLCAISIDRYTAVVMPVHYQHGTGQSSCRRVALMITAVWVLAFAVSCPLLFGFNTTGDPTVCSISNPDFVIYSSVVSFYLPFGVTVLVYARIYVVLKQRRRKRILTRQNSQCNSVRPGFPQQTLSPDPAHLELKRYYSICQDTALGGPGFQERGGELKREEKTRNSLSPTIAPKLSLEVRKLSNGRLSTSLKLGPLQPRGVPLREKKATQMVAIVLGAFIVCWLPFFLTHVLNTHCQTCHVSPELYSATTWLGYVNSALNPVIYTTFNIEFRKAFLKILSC
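Agonist-mode cell screen: cells plated at 1500/well and incubated overnight at 37 °C, then exposed to library compounds for 90 min at 37 °C. Detection reagent was added for 30–60 min at room temperature, and luminescence was read.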
D3 antag = qHTS of D3 Dopamine Receptor Antagonist: qHTS | D3R cells, DiscoveRx beta-arrestin luminescence, antagonist mode; hits give low values | 360,000 tested, 2.5% active | max response, negative = inhibition, % | D(3) dopamine receptor (Homo sapiens), P35462 | AID 652054, 2013; in the data active = max response below about -50%; inconclusive = no clear call, values can overlap the other calls
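Cells expressing the human receptor were seeded at 1500 cells/well, incubated overnight at 37 degrees C in 5% CO2, then exposed to library compounds with dopamine controls for 90 minutes at 37 degrees C before luminescent detection.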
A number is an active result; i = inactive; ? = inconclusive; nt = no result shown; ! = a repeat was not active. The list is not random: actives were taken first. Their share in the collection is about 4.8%. Unless noted, calls come from the whole dose curve; as a rule, active = well fitted curve in the direction sought with a large enough effect; inconclusive = small, poorly fitted or top-dose-only effect, or another doubt; inactive = no such curve, though single readings can be large; an effect the other way counts as inactive or inconclusive.

SMILES	ATXN viability	TGFb inhibitor	HepG2 viability	ATXN2 expr inh	DRD3 agonist	D3 antag
Cc1oc2ncn(CC(C)C)c(=O)c2c1C(=O)NCCCN1CCCCC1C (stereo not given)	i	i	i	i	i	nt
O=C(C[n+]1ccccc1Br)c1ccc2c(c1)CCCC2	nt	i	i	nt	nt	nt
CCCCN(CCCC)C(=O)CN(C)S(=O)(=O)c1ccc2c(c1)c(=O)n(C)c(=O)n2C	i	?	i	i	i	nt
O=C(Nc1c(Cl)cc([N+](=O)[O-])cc1Cl)c1cc(Cl)cc(Cl)c1O	nt	3.16µM	i	nt	nt	nt
O=C(CC1C(=O)N(c2ccccc2)C(=O)N1Cc1ccc(F)cc1)Nc1cccc(F)c1 (stereo not given)	nt	i	i	nt	i	nt
Cc1ccc(N(C(=O)CNC(=O)c2ccco2)C(C(=O)NC2CCCC2)c2cccnc2)cc1 (stereo not given)	i	i	i	i	i	i
O=C(c1ccc(F)cc1)C1CCN(Cc2ccccc2)CC1	nt	i	i	nt	i	-86
CC(C)COc1ccc(C(=O)Nc2nnc(S(=O)(=O)N(C)Cc3ccco3)s2)cc1	nt	i	i	nt	i	nt
COc1ccc(CN2CCc3ccccc3C2)cc1Br	?	i	i	nt	i	-92.4
O=C1O[C@@H]2[C@@H](O)[C@H](O)O[C@@H]2[C@H]1O	i	nt	nt	nt	i	nt
CC1=CN(S(=O)(=O)c2ccc(C)cc2)C[C@@H]2[C@H]3CC[C@H](C3)[C@H]12	i	i	i	i	i	-65
COc1nccnc1NS(=O)(=O)c1ccc(NC(=S)NC(=O)c2ccccc2F)cc1	i	i	i	i	i	i
COc1cc(/C=C2\CCC/C(=C\c3ccc(O)c(OC)c3)C2=O)ccc1O	nt	?	10µM!	?	i	i
CCN(CC)CCNC(=O)c1ccc2c(c1NCCO)C(=O)c1ccccc1C2=O	7.9µM	1.3µM	1µM	nt	i	?
Cc1cc2c(cc1S(=O)(=O)Nc1cccc(C(F)(F)F)c1)OCCN2C	nt	3.5µM	i	nt	i	nt
Cc1ccc(C)c(N2CCN(C(=O)c3ccc(CS(=O)(=O)c4ccccc4C)o3)CC2)c1	?	i	i	i	74.5	i
C(=C\c1nccc2c1[nH]c1ccccc12)/c1ccccc1	nt	?	20µM	nt	i	i
Cc1ccc2nc(N/N=C\c3ccc([N+](=O)[O-])o3)nc(-c3ccccc3)c2c1	11µM	i	i	?	i	i
CCc1ccc2nc3nc(C)cc(C)c3c(N)c2c1	nt	12.6µM	i	?	i	i
COc1ccc(CNC(=O)c2ccc3nc(CCc4ccccc4)oc3c2)cc1	i	?	i	i	i	nt
CCN1CCN(c2ncc(C(=O)Nc3c(F)cc(F)cc3Br)c3ccccc23)CC1	?	i	i	i	i	-62.2
COc1ccc(Cl)cc1NC(=O)CSc1nc(-c2ccco2)cc(C(F)(F)F)n1	nt	?	i	nt	i	nt
O=c1[nH]c(-c2ccc(C(F)(F)F)cc2)nc2c1CSCC2	nt	nt	nt	i	nt	nt
Cc1ccnc(NC(=S)NC(=O)c2ccco2)c1	i	i	i	i	i	i
CCc1ccc(NC(=O)c2nnn(Cc3cccc(C(F)(F)F)c3)c2N)cc1	i	i	i	i	i	nt
SMILES	ATXN viability	TGFb inhibitor	HepG2 viability	ATXN2 expr inh	DRD3 agonist	D3 antag
Cc1cc(NC(=O)c2ccno2)no1	i	i	i	i	i	i
CC(=O)O[C@@H]1[C@@H](O)[C@@H](O)[C@H](Oc2c(-c3ccc(O)cc3)oc3c(CC=C(C)C)c(O)cc(O)c3c2=O)O[C@H]1C	?	?	i	?	i	i
Cc1ccc(C(=O)CC(=O)c2ccc(C)cc2O)cc1	nt	i	i	i	i	-77
COc1ccccc1CN1CCN(Cc2nc(-c3ccc(C)cc3)oc2C)CC1	i	?	i	i	i	i
COc1cccc(CNc2nc3ccccc3n2CCN2CCCCC2)c1OC	?	i	i	?	i	-67.4
CSc1ccccc1NC(=O)CN(C)C(=O)COc1cccc2cccnc12	i	?	11µM	i	i	?
CCN(CC)c1ccc(C2C(C(=O)OC)=C(C)NC(C)=C2C(=O)OC)cc1	i	i	i	i	i	-51
CCOC(=O)c1cc(S(=O)(=O)Nc2ccc(OC)c(Cl)c2)[nH]n1	i	i	i	i	i	nt
CC(C)C[C@H](NC(=O)c1[nH]cnc1C(=O)N[C@@H](Cc1ccccc1)C(=O)OC(C)(C)C)C(=O)OC(C)(C)C	nt	11µM	i	?	i	?
COc1cc(-c2nn3c(Cc4ccccc4)nnc3s2)cc(OC)c1OC	i	i	i	i	31	i
CCOC(=O)c1ccccc1NC(=O)CCc1nc(-c2ccc(C)cc2)no1	nt	i	i	nt	i	nt
c1ccc(N2CCN(c3nc(-c4ccccn4)nc4ccccc34)CC2)cc1	?	?	i	?	i	-81.8
O=C(Nc1c(Cl)cncc1Cl)c1ccc(OC(F)F)c(OCC2CC2)c1	nt	nt	nt	i	nt	nt
Nc1ccc(C(=O)N/N=C/c2cn(Cc3ccccc3)c3ccccc23)cc1	i	2.82µM	i	i	i	?
COc1cc(-c2ccc3sc(-c4ccsc4)c(C#CCO)c3c2)cc(OC)c1OC	?	16µM	i	25µM	50	i
Cc1ccc(NC(=O)CSc2nnc(-c3ccccc3)n2C)cc1	nt	i	i	nt	nt	nt
Cc1ccc(/C=C2\SC(=S)N(CCCC(=O)Nc3ccccc3C(=O)O)C2=O)cc1	i	i	i	13µM	i	i
CCn1cc2nc(SCc3cccc(C(F)(F)F)c3)n(Cc3ccc(C)cc3)c(=O)c2n1	i	?	i	i	i	nt
O=C(Nc1nnc(-c2ccccc2)s1)c1cccc(S(=O)(=O)N2CCOCC2)c1	i	i	i	i	i	i
NC(Cc1ccccc1)c1csc(Nc2nncc3ccccc23)n1 (stereo not given)	nt	16µM	i	?	i	i
Cc1cc(C)nc(SCc2ccc(C(=O)N/N=C/c3ccncc3)cc2)n1	i	i	i	i	i	i
